# Values joined by “and” are separate entries in the source; they are usually repeats but may differ in a detail not shown here. Equal values may be shown once. Inconclusive results are not listed. A call without a number means that no potency is given here. Some compounds were tested as several samples or in several runs, with calls that do not always agree. A number with no mark means an inactive call. Active and inactive are the calls of the source. Calls follow the shape of the dose curve; as a rule, active = well fitted curve in the direction sought with a large enough effect; inconclusive = small, poorly fitted or top-dose-only effect, or another doubt; inactive = no such curve, though single readings can be large; an effect the other way counts as inactive or inconclusive.
# How the values were obtained:
# HEK293 = assay: Cytotoxic Profiling of Annotated Libraries Using Quantitative High-Throughput Screening (AID 1296008); conditions: Five cell lines viability, CellTiter-Glo ATP luminescence, 48-72 h; max response: stronger effect = lower value; also: nearly all actives have a fitted effect of over 60% in size
# Outline: (§1)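 Cytotoxicity was measured as CellTiter-Glo ATP luminescence, read after 10 min at room temperature. Compound treatment of the cells lasted 48 or 72 hr at 37 degrees Celsius in a qHTS format.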
# HaCat = assay: as above; conditions: Five cell lines viability, CellTiter-Glo ATP luminescence, 48-72 h; max response: stronger effect = lower value
# Outline: as §1
# KB-3-1 = assay: as above; conditions: Five cell lines viability, CellTiter-Glo ATP luminescence, 48-72 h; max response: stronger effect = lower value
# Outline: as §1
# NIH3T3 [1] = assay: as above; conditions: Five cell lines viability, CellTiter-Glo ATP luminescence, 48-72 h; max response: stronger effect = lower value
# Outline: as §1
# MCC-13 = assay: qHTS assay to identify novel small-molecules to repurpose for Merkel cell carcinoma treatment (AID 1296009); conditions: MCC and control cell lines, CellTiter-Glo viability, 72 h; series mostly up to 46 µM; also: nearly all actives have a fitted effect of over 60% in size
# Outline: (§2)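 Cell viability, measured as CellTiter-Glo luminescence, was normalized between DMSO and no-cell wells. The cells had been exposed to 8- or 11-point compound dilutions for 72 hr at 37 degree celsius.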
# MCC-26 = assay: as above; conditions: MCC and control cell lines, CellTiter-Glo viability, 72 h; series mostly up to 46 µM
# Outline: as §2
# MKL-1 = assay: as above; conditions: MCC and control cell lines, CellTiter-Glo viability, 72 h; series mostly up to 46 µM
# Outline: as §2
# UISO = assay: as above; conditions: MCC and control cell lines, CellTiter-Glo viability, 72 h; series mostly up to 46 µM
# Outline: as §2
# WaGa = assay: as above; conditions: MCC and control cell lines, CellTiter-Glo viability, 72 h; series mostly up to 46 µM
# Outline: as §2
# MKL-2 = assay: as above; conditions: MCC and control cell lines, CellTiter-Glo viability, 72 h; series mostly up to 46 µM
# Outline: as §2
# C33A = assay: Primary qHTS to identify gynecologic anti-cancer compounds using libraries of approved drugs and bioactive compounds (AID 1345084); conditions: Gynecologic cancer cell panel viability, ATPlite luminescence, 48 h; series mostly up to 57.5 µM; also: nearly all actives have a fitted effect of over 55% in size
# Outline: (§3)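 Luminescence from the ATPlite ATP-monitoring reagent indicates viable cell number; lower signal means cytotoxicity. Cells received compound 16 h after seeding and were exposed for 48 h across five concentrations.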
# CASKI = assay: as above; conditions: Gynecologic cancer cell panel viability, ATPlite luminescence, 48 h; series mostly up to 57.5 µM
# Outline: as §3
# Es-2 = assay: as above; conditions: Gynecologic cancer cell panel viability, ATPlite luminescence, 48 h; series mostly up to 57.5 µM
# Outline: as §3
# HeLa = assay: as above; conditions: Gynecologic cancer cell panel viability, ATPlite luminescence, 48 h; series mostly up to 57.5 µM
# Outline: as §3
# Hek293T = assay: as above; conditions: Gynecologic cancer cell panel viability, ATPlite luminescence, 48 h, control line for the selectivity index; series mostly up to 57.5 µM
# Outline: as §3
# JEG-3 = assay: as above; conditions: Gynecologic cancer cell panel viability, ATPlite luminescence, 48 h; series mostly up to 57.5 µM
# Outline: as §3
# NIH3T3 [2] = assay: qHTS assay to identify novel small-molecules to repurpose for Merkel cell carcinoma treatment (AID 1296009); conditions: MCC and control cell lines, CellTiter-Glo viability, 72 h; at 44.8 µM (top of the series) unless noted; also: nearly all actives have a fitted effect of over 60% in size
# Outline: as §2
# CAOV3 = assay: Primary qHTS to identify gynecologic anti-cancer compounds using libraries of approved drugs and bioactive compounds (AID 1345084); conditions: Gynecologic cancer cell panel viability, ATPlite luminescence, 48 h; series mostly up to 57.5 µM; also: nearly all actives have a fitted effect of over 55% in size
# Outline: as §3
# Potency is read from the fitted curve at half-maximal effect.
structure (smiles),measurement,setting,value
O=C(CCc1ccc(O)cc1)c1c(O)cc(O)cc1O[C@@H]1O[C@H](CO)[C@H](O)[C@H](O)[C@H]1O,max response,HEK293,1.98%
same,max response,HaCat,-1.37%
same,max response,KB-3-1,1.32%
same,max response,NIH3T3 [1],-7.96%
same,Potency,MCC-13,inactive
same,Potency,MCC-26,inactive
same,Potency,MKL-1,inactive
same,Potency,UISO,inactive
same,Potency,WaGa,inactive
CCc1ccc(C=C2SC(=S)NC2=O)cc1,max response,HEK293,-22.6%
same,max response,HaCat,-1.5%
same,max response,KB-3-1,-5.67%
same,max response,NIH3T3 [1],-14.4%
same,Potency,MCC-13,inactive
same,Potency,MKL-1,inactive
same,Potency,MKL-2,inactive
same,Potency,UISO,inactive
same,Potency,WaGa,inactive
O=C1C[C@@H](c2ccc(O)cc2)Oc2cc(O)cc(O)c21,max response,HEK293,-0.968%
same,max response,HaCat,2.46%
same,max response,KB-3-1,7.82%
same,max response,NIH3T3 [1],1.63%
same,Potency,MCC-13,inactive
same,Potency,MCC-26,inactive
same,Potency,MKL-1,inactive
same,Potency,MKL-2,inactive
same,Potency,UISO,inactive
same,Potency,WaGa,inactive
OC[C@H]1O[C@@H](Oc2cc(O)cc(C=Cc3ccc(O)cc3)c2)[C@H](O)[C@@H](O)[C@H]1O,max response,HEK293,-2.18%
same,max response,HaCat,-6.02%
same,outcome,KB-3-1,inactive
same,max response,NIH3T3 [1],2.83%
same,Potency,MCC-13,inactive
same,Potency,MCC-26,inactive
same,Potency,MKL-1,inactive
same,Potency,MKL-2,inactive
same,Potency,UISO,inactive
same,Potency,WaGa,inactive
NC1=N[C@@]2(c3cc(NC(=O)c4ccc(F)cn4)ccc3F)COC[C@@H]2CS1,max response,HEK293,-6.98%
same,max response,HaCat,-6.87%
same,max response,KB-3-1,8.68%
same,max response,NIH3T3 [1],4.73%
same,Potency,MCC-13,inactive
same,Potency,MCC-26,inactive
same,Potency,MKL-1,10.5 µM (active)
same,Potency,MKL-2,inactive
COc1ccc(-n2c(C)c([N+](=O)[O-])c3ccc(O)cc32)cc1,max response,HEK293,-7.19%
same,max response,HaCat,-25.5%
same,max response,KB-3-1,-1.9%
same,max response,NIH3T3 [1],4.92%
same,Potency,MCC-13,inactive
same,Potency,MCC-26,inactive
same,Potency,MKL-1,inactive
same,Potency,MKL-2,inactive
same,Potency,UISO,inactive
same,Potency,WaGa,inactive
COc1ccc(-c2cc(=O)c3c(O)cc(O)cc3o2)cc1O,max response,HEK293,-3.68%
same,max response,HaCat,3.57%
same,max response,KB-3-1,-19.6%
same,max response,NIH3T3 [1],-2.97%
same,Potency,MCC-13,inactive
same,Potency,MCC-26,inactive
same,Potency,MKL-1,inactive
same,Potency,MKL-2,inactive
O=c1cc(-c2ccccc2)oc2cc(O)c(O)c(O)c12,max response,HEK293,-21.5%
same,max response,HaCat,1.36%
same,max response,KB-3-1,-0.922%
same,max response,NIH3T3 [1],-19.1%
same,Potency,MCC-13,inactive
same,Potency,MCC-26,inactive
same,Potency,MKL-1,inactive
same,Potency,UISO,inactive
COc1cc(Nc2ncc(F)c(Nc3ccc4c(n3)NC(=O)C(C)(C)O4)n2)cc(OC)c1OC,Potency,HEK293,8.33 µM (active)
same,max response,HaCat,-23.4%
same,max response,KB-3-1,2.88%
same,Potency,NIH3T3 [1],8.2 µM (active)
same,Potency,MCC-13,inactive
same,Potency,MCC-26,inactive
same,Potency,MKL-1,inactive
same,Potency,MKL-2,inactive
same,Potency,UISO,inactive
same,Potency,WaGa,inactive
same,Potency,C33A,inactive
same,Potency,CASKI,11.2 µM (active)
same,Potency,Es-2,inactive
same,Potency,HeLa,31.6 µM (active)
same,Potency,Hek293T,inactive
same,Potency,JEG-3,inactive
COC1CCC(N(C(=O)C2CCC(C)CC2)c2cc(C3=CCCCC3)sc2C(=O)O)CC1 (configuration not stated),max response,HEK293,-22.6%
same,max response,HaCat,-16%
same,max response,KB-3-1,-3.16%
same,max response,NIH3T3 [1],-0.413%
same,Potency,MCC-13,inactive
same,Potency,MCC-26,inactive
same,Potency,MKL-1,inactive
same,Potency,MKL-2,inactive
same,Potency,UISO,inactive
same,Potency,WaGa,inactive
O=C(Nc1cc(Cl)cc2c1[nH]c1cnccc12)c1cccnc1,max response,HEK293,3.08%
same,max response,HaCat,-0.0712%
same,max response,KB-3-1,-1.81%
same,max response,NIH3T3 [1],2.41%
same,Potency,MCC-13,inactive
same,Potency,MCC-26,inactive
same,Potency,MKL-1,inactive
same,Potency,MKL-2,inactive
same,Potency,UISO,inactive
same,Potency,WaGa,inactive
COc1cccc(-c2cc(=O)c3ccccc3o2)c1N,max response,HEK293,-10.3%
same,max response,HaCat,-7.74%
same,max response,KB-3-1,-0.147%
same,outcome,NIH3T3 [1],inactive
same,Potency,MCC-13,inactive
same,Potency,MCC-26,inactive
same,Potency,MKL-1,inactive
same,Potency,MKL-2,inactive
same,outcome,NIH3T3 [2],inactive
same,Potency,UISO,inactive
same,Potency,WaGa,inactive
O=C(NCCN1CCOCC1)c1ccc(Cl)cc1,max response,HEK293,-0.241%
same,max response,HaCat,-12.4%
same,max response,KB-3-1,3.6% and -22.2%
same,max response,NIH3T3 [1],4.53%
same,Potency,MCC-13,inactive
same,Potency,MCC-26,inactive
same,Potency,MKL-1,inactive
same,Potency,MKL-2,inactive
same,Potency,UISO,inactive
same,Potency,WaGa,inactive
same,Potency,C33A,inactive
same,Potency,CAOV3,inactive
same,Potency,CASKI,inactive
same,Potency,Es-2,inactive
same,Potency,HeLa,inactive
same,Potency,Hek293T,inactive
same,Potency,JEG-3,inactive
CN1[C@@H]2CCC[C@@H]1CC(NC(=O)c1nn(C)c3ccccc13)C2 (some centres not stated),max response,HEK293,-2.4%
same,max response,HaCat,-5.72%
same,max response,KB-3-1,1.46%
same,max response,NIH3T3 [1],0.235%
same,Potency,MCC-13,inactive
same,Potency,MKL-1,inactive
same,Potency,MKL-2,inactive
same,Potency,UISO,inactive
same,Potency,WaGa,inactive
C[C@]12CCC3c4ccc(O)cc4CCC3C1CCC2=O (some centres not stated),max response,HEK293,-11.3%
same,max response,HaCat,-11.3%
same,max response,KB-3-1,7.4%
same,max response,NIH3T3 [1],-7.72%
same,Potency,MCC-13,inactive
same,Potency,MCC-26,inactive
same,Potency,MKL-1,inactive
same,Potency,MKL-2,inactive
same,Potency,WaGa,inactive
O=c1cc(CN2CCOCC2)occ1OCCCCCSc1ccnc2cc(C(F)(F)F)ccc12,Potency,HEK293,8.33 µM (active) and 4.11 µM (active)
same,max response,HaCat,-9.94%
same,max response,KB-3-1,-24.2%
same,max response,NIH3T3 [1],0.796%
same,Potency,MCC-13,inactive
same,Potency,MCC-26,inactive
same,Potency,MKL-1,inactive
same,Potency,MKL-2,inactive
same,Potency,Hek293T,31.6 µM (active)
COc1cc(N2CCC(N3CCN(C)CC3)CC2)ccc1Nc1ncc(Cl)c(Nc2ccccc2S(=O)(=O)C(C)C)n1,Potency,HEK293,1.16 µM (active)
same,Potency,HaCat,3.66 µM (active)
same,Potency,KB-3-1,0.92 µM (active)
same,Potency,NIH3T3 [1],1.64 µM (active)
same,Potency,MKL-2,inactive
same,Potency,UISO,inactive
same,Potency,CASKI,7.94 µM (active)
same,Potency,HeLa,3.16 µM (active)
same,Potency,JEG-3,inactive

# From PubChem BioAssay (NCATS)
